DT40 TDP1 CPT: DT40-hTDP1 cell growth loss with CPT; chicken DT40 Tdp1-/-;hTDP1 cells + 20 nM CPT, ATP luminescence, 48 h; 420,000 tested, 12% active; Potency, µM (titrated, usually from 46.2 µM), most hits filed as inhibitors; AID 686979; also: nearly all actives have a fitted effect of over 55% in size
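Chicken DT40 Tdp1-/- cells complemented with human TDP1, 400 cells/well, exposed to compounds plus 20 nM camptothecin for at least 48 h at 37 C; viability read as ATP content by CellTiter-Glo luminescence.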
DT40 TDP1 no CPT: qHTS for Inhibitors of human tyrosyl-DNA phosphodiesterase 1 (TDP1): qHTS in cells in absence of CPT; DT40 Tdp1-/- hTDP1 cells, no CPT, ATP luminescence, 48 h; Potency, µM (titrated, usually from 46.2 µM), hits mostly inhibitors; 420,000 tested, 15% active; AID 686978, 2013; also: nearly all actives have a fitted effect of over 55% in size
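Chicken DT40 Tdp1-/- cells stably complemented with human TDP1 were seeded at 400 cells/well with DMSO in place of 20 nM camptothecin. After compound pinning, cells grew at least 48 hr at 37 °C; viability read by CellTiter-Glo luminescence.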
DRD3 antagonist: antagonists of human D3 dopamine receptor | max response, negative = inhibition, % | P35462 | D3R cells, DiscoveRx beta-arrestin luminescence, antagonist mode; stronger effect = lower value | 360,000 tested, 2.5% active | AID 652054; in the data active = max response below about -50%; inconclusive = no clear call, values can overlap the other calls
Target sequence (P35462 whole entry, looked up): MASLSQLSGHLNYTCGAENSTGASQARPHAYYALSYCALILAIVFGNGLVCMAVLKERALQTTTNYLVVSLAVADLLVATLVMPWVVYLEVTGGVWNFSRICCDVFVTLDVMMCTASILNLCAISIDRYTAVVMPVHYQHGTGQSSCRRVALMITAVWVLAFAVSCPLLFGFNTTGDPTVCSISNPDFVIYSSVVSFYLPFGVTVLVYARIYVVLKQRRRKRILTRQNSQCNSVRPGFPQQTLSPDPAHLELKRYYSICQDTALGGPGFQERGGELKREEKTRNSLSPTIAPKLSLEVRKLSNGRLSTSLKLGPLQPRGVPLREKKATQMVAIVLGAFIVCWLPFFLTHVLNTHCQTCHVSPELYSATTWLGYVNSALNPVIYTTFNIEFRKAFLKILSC
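Cells plated overnight at 1500 cells/well, then exposed to library compounds with dopamine controls for 90 minutes at 37 degrees C. DiscoveRx reagent added for 30–60 minutes at room temperature; luminescence read, quantitative HTS format.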
DRD3 agonist: agonists of human D3 dopamine receptor | D3R DiscoveRx beta-arrestin cells, luminescence, 90 min | max activation, % | P35462 | AID 652048 | 410,000 tested, 0.58% active; in the data active = max activation above about 30%
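Agonist mode: compounds and dopamine controls were applied to plated cells for 90 min at 37 degrees C after an overnight attachment at 1500 cells/well. Luminescent read-out followed 30 - 60 minutes at room temperature with DiscoveRx detection reagent.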
IL1B secr inh: inflammasome signaling inhibition, IL-1 beta readout; THP-1 LPS/ATP IL-1B secretion, AlphaLISA, 16 h; stronger effect = lower value; activity change, % at 57.5 µM; 360,000 tested, 4.7% active; in the data active = activity change below about -50%; inconclusive = mostly about -30% to -49%
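Secreted IL-1B measured by AlphaLISA bead assay after 16 h compound exposure of THP-1 cells; compounds (final up to 57.5 uM) added 1 h before LPS (250 ng/mL) and ATP (1.25 mM) stimulation; lower signal means less secretion.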
ClpP mod: qHTS Assay for Activators of ClpP | 340,000 tested, 1.9% active | ATP-dependent Clp protease proteolytic subunit (Bacillus subtilis (strain 168)), P80244 | AID 651965, 2013 | Potency, µM (series often up to 57.5 µM) | purified B. subtilis ClpP, FRET peptide cleavage, 20 min; active = well fitted falling curve with a large enough effect; inconclusive = small, poorly fitted or top-dose-only effect; inactive = no such curve, though single readings can be large or run the other way; also: the source files actives as falling curves though it sought activators and does not explain the sign; nearly all actives have a fitted effect of over 65% in size
Target sequence (P80244 whole entry, looked up): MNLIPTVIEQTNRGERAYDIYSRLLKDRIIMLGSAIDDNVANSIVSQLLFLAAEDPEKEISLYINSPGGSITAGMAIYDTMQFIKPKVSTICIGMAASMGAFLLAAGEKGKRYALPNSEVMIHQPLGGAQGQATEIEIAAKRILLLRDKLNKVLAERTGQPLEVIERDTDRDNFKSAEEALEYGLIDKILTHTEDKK
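FRET quenching reversal measured ClpP activation: 10 microg/mL B. subtilis ClpP at pH 8 with the FRET-FV decapeptide, read at 430 nm after 320 nm excitation. The 20-min minus 0-min signal was scaled between DMSO/no-enzyme wells and ADEP (5.8 microM final).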
Numbers stand for hits; n = inactive; u = inconclusive; x = not tested or not shown; ! = not confirmed by another sample; [ ] = another dose, or the depositor's remark. Sampled rows, rich in hits. Any-hit rate of the full collection: about 21%. Unless noted, calls follow the shape of the dose curve; as a rule, active = well fitted inhibition curve with a large enough effect; inconclusive = small, poorly fitted or top-dose-only effect; inactive = flat fitted curve, though single readings scatter.

SMILES | DT40 TDP1 CPT | DT40 TDP1 no CPT | DRD3 antagonist | DRD3 agonist | IL1B secr inh | ClpP mod
CN(C(=O)CS(=O)(=O)c1cn(CC(=O)N2CCCC2)c2ccccc12)c1ccccc1 | n | n | n | n | n | n
COc1cc(N)c2ncccc2c1Cl | u | n | n | n | n | x
CC(=O)N1CCCc2cc(S(=O)(=O)N(CC(C)C)CC(C)C)ccc21 | 25.9µM | u | n | n | n | n
Cc1ccc(CNS(=O)(=O)c2c(C)nc3sc(C)cn3c2=O)cc1 | u | n | x | n | x | 28µM
COc1ccc(NC(=O)Cn2c(=O)n(Cc3nc(-c4ccccc4)no3)c(=O)c3cc4c(cc32)OCO4)cc1Cl | n | n | x | n | x | u
CCC1CCCCN1C(=O)CSc1nc(-c2ccc(OC)cc2)cc(C(F)(F)F)n1 (configuration not stated) | 23.1µM | 9.2µM | x | n | x | u
CN(Cc1cn(Cc2cccc(Cl)c2)nn1)C1CN(Cc2cn(Cc3cccc(Cl)c3)nn2)S(=O)(=O)C1 (configuration not stated) | u | u | n | n | n | n
O=C(Nc1c(C(=O)N2CCC(N3CCCCC3)CC2)oc2ccccc12)c1c(F)cccc1F | n | n | n | 50.9! | u | n
CCCCCCSc1cccc(-c2nc3ccc(C)cn3c2NC2CCCCC2)c1 | u | u | n | n | n | n
Cc1ccc(-c2cc(C(=O)N3N=C(C(F)F)CC3(O)C(F)F)c3ccccc3n2)cc1C (configuration not stated) | 18µM | u | n | n | -71 | 25µM
COC(=O)c1ccc(N2CCN(C)CC2)c(NC(=O)c2sc3ccccc3c2Cl)c1 | 23.1µM | 16.4µM | n | n | n | x
COc1ccc(-c2noc(-c3ccc(NCc4ccco4)c([N+](=O)[O-])c3)n2)cc1OC | 13µM | 9.2µM | x | n | x | n
COc1cccc(NC(=O)c2ccc(-c3nc(COc4ccccc4)c(C)o3)cc2)c1 | u | u | x | 61.6 | x | u
Cn1c(SCC(=O)c2ccc3c(c2)OCO3)nnc1C1COc2ccccc2O1 (configuration not stated) | 21µM | 16µM | n | n | n | n
COc1ccc(-c2csc(NC(=O)CN3C(=O)C4CCCCC4C3=O)n2)cc1OC (configuration not stated) | n | n | n | n | n | n
CC(=O)Oc1ccccc1C(=O)C=Cc1cccc([N+](=O)[O-])c1 | 10µM | 21µM | -56 | n | -101 | n
COc1ccc(CCC(=O)NCc2nc3cccnc3n2Cc2ccc(F)cc2)cc1 | u | u | x | n | x | n
COc1ccc2cc(CN(CC3CCCO3)C(=S)Nc3ccccc3)c(=O)[nH]c2c1 (configuration not stated) | 5.2µM | 6.5µM | u | n | u | n
COc1ccccc1NC(=O)N1CCC(c2nc3cc(C)c(C)cc3[nH]2)CC1 | 3.66µM | 1.84µM | n | n | n | n
CN(c1ccc(Cl)cc1)S(=O)(=O)c1nnc(NC(=O)c2ccco2)s1 | u | u | -72.1 | n | n | n
CN(C)S(=O)(=O)c1ccc(NC(=O)C2CC(=O)N(Cc3ccccc3Cl)C2)cc1 (configuration not stated) | n | n | n | n | n | x
COc1ccc(CN(C)Cc2cc(=O)oc3cc(C)c(C(C)C)cc23)cc1OC | u | u | n | n | -58 | x
CCOC(=O)c1ccc(CN(Cc2ccc(C)cc2)S(=O)(=O)c2ccc(F)c(C(=O)Nc3ccc(C)c(F)c3)c2)cc1 | n | n | x | n | x | n
CC(C)NC(=O)C1Cc2c(-c3ccccc3Oc3ccccc3)ccnc2O1 (configuration not stated) | u | u | n | n | n | n
Clc1ccc(-c2noc(-c3cccnc3NCc3ccco3)n2)cc1 | n | n | x | n | x | u
SMILES | DT40 TDP1 CPT | DT40 TDP1 no CPT | DRD3 antagonist | DRD3 agonist | IL1B secr inh | ClpP mod
Cc1cc(C)c(NC(=O)C(=O)NCC(c2cccnc2)N2CCN(c3ccccc3F)CC2)c(C)c1 (configuration not stated) | 15µM | 15µM | x | n | x | n
CCCCC(CC)COC(=O)C(C#N)=C(c1ccccc1)c1ccccc1 (configuration not stated) | u | 18.4µM | -73.7 | n | n | n
CCOc1ccccc1CC1C(=O)Nc2ccc(Br)cc21 (configuration not stated) | u | u | x | n | x | u
COc1cc(C2c3c(oc4ccccc4c3=O)C(=O)N2Cc2ccccc2Cl)ccc1O (configuration not stated) | n | n | x | n | x | n
COc1ccc2cc(CN(CCc3ccccc3)Cc3nnnn3Cc3ccco3)c(=O)[nH]c2c1 | u | 16µM | u | n | n | u
O=C(O)c1ccc(NC(=O)c2cccc(C(=O)Nc3ccc(C(=O)O)cc3)n2)cc1 | u | u | n | n | n | n
OCCC1CN(Cc2cccn2-c2ccccn2)CCN1Cc1ccccc1 (configuration not stated) | n | n | n | n | n | n
COC(=O)c1cc2ccc(OC)cc2c2cc(OC)c(OC)cc12 | u | u | n | 80.4 | -61.0 | n
Cc1cc(C)cc(-n2c(C)nc3cc(C(=O)NCc4ccc(F)cc4)ccc32)c1 | u | 14.6µM | x | n | x | n
CSc1cccc(NC(=O)C2CCCN(C(=O)c3cnn(-c4ccc(F)cc4)c3-n3cccc3)C2)c1 (configuration not stated) | 18.4µM | 16.4µM | x | n | x | n
C=C1CCN([C@H](C(=O)OCc2cccc(C)c2)C(C)C)S(=O)(=O)c2ccccc21 | u | 15µM | n | n | n | n
CC(=O)CCc1oc2c([N+](=O)[O-])cccc2c1-c1ccc(C)o1 | u | u | n | n | n | n
O=c1c2cc(F)ccc2sn1-c1ccc(F)cc1 | 2.6µM | 3.3µM | n | n | -114 | n
CNc1ncnc2ccc(-c3ccccc3C#N)cc12 | u | n | x | x | x | x
Cc1ccc(O)c(NC(=O)c2cc3nc4c(c(C(F)(F)F)n3n2)CCc2ccccc2-4)c1 | u | 23µM | n | n | -51 | n
COC(=O)C1CCN(Cc2ccc3c(c2)CN(C(=O)C(C)N2CCOCC2)CCO3)CC1 (configuration not stated) | n | n | x | x | x | x
COc1cccc(-c2nc3nc(C)cc(C)n3c2Nc2c(C)cccc2C)c1 | u | u | n | n | n | n
Cc1ccc2c(c1)c1c(c(=O)n(Cc3ccccc3)c(=O)n1CC(=O)Nc1ccccc1C)n2C | n | n | x | n | x | u
COc1ccc(N2CCN(C(=O)Cn3ncc4c3-c3cc(C)ccc3OC4)CC2)cc1 | n | n | x | n | x | n
O=C1/C(=C/c2ccccc2)SC(=S)N1CC(=O)N1CCCCC1c1cccnc1 (configuration not stated) | 14.6µM | 16.4µM | n | n | n | n
CC1(C)CC[C@]2(C(=O)O)CC[C@]3(C)C(=CC[C@@H]4[C@@]5(C)CC[C@H](O)C(C)(C)[C@@H]5CC[C@]43C)[C@@H]2C1 | u | 23µM | n | n | n | n
